From ChEMBL document CHEMBL1961873, “Compounds: GSK PKIS; Assays: Nanosyn kinase panel” (2012)

What was measured:
[1] = molecular target: CDK3/Cyclin E (Homo sapiens) (UniProt P24864+Q00526); settings: at 1 µM;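 further: each figure is a mean percent inhibition of the CDK3/cyclin E complex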
[2] = molecular target: Cyclin-dependent kinase 4 (Homo sapiens) (UniProt P11802); settings: at 0.1 µM
[3] = molecular target: Cyclin-dependent kinase 4 (Homo sapiens) (UniProt P11802); settings: at 1 µM
[4] = molecular target: Cyclin-dependent kinase 5 (Homo sapiens) (UniProt Q00535); settings: at 0.1 µM
[5] = molecular target: Cyclin-dependent kinase 5 (Homo sapiens) (UniProt Q00535); settings: at 1 µM
[6] = molecular target: Cyclin-dependent kinase 6 (Homo sapiens) (UniProt Q00534); settings: at 0.1 µM
[7] = molecular target: Cyclin-dependent kinase 6 (Homo sapiens) (UniProt Q00534); settings: at 1 µM
[8] = molecular target: Dual specificity protein kinase CLK2 (Homo sapiens) (UniProt P49760); settings: at 0.1 µM
[9] = molecular target: Dual specificity protein kinase CLK2 (Homo sapiens) (UniProt P49760); settings: at 1 µM
[10] = molecular target: Dual specificity protein kinase CLK3 (Homo sapiens) (UniProt P49761); settings: at 0.1 µM
Chain of Dual specificity protein kinase CLK3 (Homo sapiens) (P49761 whole entry, looked up): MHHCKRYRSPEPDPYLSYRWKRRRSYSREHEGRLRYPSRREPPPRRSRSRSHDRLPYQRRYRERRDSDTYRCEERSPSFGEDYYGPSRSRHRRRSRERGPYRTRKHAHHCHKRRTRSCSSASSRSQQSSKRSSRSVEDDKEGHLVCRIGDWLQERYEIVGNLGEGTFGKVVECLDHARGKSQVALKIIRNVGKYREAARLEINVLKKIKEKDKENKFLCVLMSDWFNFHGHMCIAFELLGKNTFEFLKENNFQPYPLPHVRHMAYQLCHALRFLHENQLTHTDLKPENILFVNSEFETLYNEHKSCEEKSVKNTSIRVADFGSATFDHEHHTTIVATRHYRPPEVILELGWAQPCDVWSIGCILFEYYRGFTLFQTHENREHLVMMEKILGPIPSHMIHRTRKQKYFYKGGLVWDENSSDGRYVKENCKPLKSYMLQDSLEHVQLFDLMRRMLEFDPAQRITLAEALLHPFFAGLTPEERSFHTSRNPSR

Chain of Cyclin-dependent kinase 4 (Homo sapiens) (P11802 whole entry): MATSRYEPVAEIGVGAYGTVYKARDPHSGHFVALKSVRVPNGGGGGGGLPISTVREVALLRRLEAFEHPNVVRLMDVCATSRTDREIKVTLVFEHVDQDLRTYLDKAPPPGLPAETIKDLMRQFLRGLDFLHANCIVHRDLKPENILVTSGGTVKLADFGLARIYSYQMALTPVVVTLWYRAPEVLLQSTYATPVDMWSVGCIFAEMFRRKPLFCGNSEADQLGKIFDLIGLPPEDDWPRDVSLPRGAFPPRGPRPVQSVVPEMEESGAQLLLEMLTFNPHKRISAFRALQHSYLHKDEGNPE
Chain of CDK3/Cyclin E (Homo sapiens) (P24864 whole entry, looked up): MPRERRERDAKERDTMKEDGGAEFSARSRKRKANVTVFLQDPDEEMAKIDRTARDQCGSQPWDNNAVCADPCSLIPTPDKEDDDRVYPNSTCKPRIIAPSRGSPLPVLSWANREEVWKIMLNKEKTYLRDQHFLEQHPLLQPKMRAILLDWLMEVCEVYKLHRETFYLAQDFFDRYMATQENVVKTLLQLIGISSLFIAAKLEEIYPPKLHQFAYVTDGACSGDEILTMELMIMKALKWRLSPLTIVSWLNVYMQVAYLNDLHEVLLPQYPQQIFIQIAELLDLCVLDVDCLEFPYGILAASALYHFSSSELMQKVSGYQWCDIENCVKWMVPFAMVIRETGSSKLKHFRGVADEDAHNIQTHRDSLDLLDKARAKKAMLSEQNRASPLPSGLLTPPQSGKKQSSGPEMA
Chain of CDK3/Cyclin E (Homo sapiens) (Q00526 whole entry, looked up): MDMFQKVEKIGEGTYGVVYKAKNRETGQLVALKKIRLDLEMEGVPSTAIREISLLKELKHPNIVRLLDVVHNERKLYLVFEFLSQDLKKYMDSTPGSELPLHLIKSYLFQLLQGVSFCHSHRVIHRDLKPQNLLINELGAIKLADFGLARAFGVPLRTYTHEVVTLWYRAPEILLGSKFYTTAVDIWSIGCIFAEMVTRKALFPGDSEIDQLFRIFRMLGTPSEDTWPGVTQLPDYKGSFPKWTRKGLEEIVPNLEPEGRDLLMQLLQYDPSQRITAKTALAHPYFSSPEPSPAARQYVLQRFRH
Chain of Cyclin-dependent kinase 6 (Homo sapiens) (Q00534 whole entry): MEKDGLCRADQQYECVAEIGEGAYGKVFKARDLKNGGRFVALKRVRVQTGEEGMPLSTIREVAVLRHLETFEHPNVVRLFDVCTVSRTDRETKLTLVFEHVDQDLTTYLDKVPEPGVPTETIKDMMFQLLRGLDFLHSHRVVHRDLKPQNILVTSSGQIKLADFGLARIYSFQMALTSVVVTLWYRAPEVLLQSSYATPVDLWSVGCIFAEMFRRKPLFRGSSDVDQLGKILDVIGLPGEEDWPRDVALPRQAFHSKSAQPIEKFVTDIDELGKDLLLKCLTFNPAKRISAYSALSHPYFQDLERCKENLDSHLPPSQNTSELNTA
Chain of Cyclin-dependent kinase 5 (Homo sapiens) (Q00535 whole entry, looked up): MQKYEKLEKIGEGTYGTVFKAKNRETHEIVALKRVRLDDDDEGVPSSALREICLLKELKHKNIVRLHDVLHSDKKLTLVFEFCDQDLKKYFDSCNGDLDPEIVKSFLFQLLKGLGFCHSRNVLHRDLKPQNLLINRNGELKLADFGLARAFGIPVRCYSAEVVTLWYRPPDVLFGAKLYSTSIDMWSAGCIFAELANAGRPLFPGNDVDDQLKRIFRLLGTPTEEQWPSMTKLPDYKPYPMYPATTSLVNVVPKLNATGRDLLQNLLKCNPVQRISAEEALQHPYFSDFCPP
Chain of Dual specificity protein kinase CLK2 (Homo sapiens) (P49760 whole entry, looked up): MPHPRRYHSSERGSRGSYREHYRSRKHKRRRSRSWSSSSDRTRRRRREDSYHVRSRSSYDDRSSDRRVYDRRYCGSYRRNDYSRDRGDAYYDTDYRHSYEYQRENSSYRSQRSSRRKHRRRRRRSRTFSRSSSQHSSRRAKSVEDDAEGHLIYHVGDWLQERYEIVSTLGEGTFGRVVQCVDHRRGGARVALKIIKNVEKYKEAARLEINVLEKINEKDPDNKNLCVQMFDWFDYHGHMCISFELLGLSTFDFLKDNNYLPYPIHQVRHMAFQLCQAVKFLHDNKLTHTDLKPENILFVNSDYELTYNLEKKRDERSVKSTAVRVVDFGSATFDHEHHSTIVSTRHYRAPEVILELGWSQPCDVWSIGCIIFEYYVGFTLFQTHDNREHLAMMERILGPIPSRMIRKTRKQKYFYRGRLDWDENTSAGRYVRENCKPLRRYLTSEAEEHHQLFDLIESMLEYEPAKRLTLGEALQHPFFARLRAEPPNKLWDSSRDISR

SMILES | inhibition [1] [%] | inhibition [2] [%] | inhibition [3] [%] | inhibition [4] [%] | inhibition [5] [%] | inhibition [6] [%] | inhibition [7] [%] | inhibition [8] [%] | inhibition [9] [%] | inhibition [10] [%]
COc1cc2c(cc1Nc1nc(Nc3ccsc3C(N)=O)c3cc[nH]c3n1)N(C(=O)CN(C)C)CCC2 | -1.3 | 3.79 | 5.67 | 0.94 | -0.24 | 5.85 | 6.19 | 15.6 | 72 | 1.22
CCn1c(-c2nonc2N)nc2c(C#CC(C)(C)O)ncc(OCC3CCNCC3)c21 | 1.62 | -1.61 | 3.91 | 1.05 | 5.69 | -0.95 | 4.82 | 5.25 | 29.4 | -2.14
NS(=O)(=O)c1ccc(N/C=C2\C(=O)Nc3ccc4ncsc4c32)cc1 | 94.7 | 30.7 | 64.6 | 60.7 | 72.8 | 36.8 | 69 | 11.6 | 64.1 | 1.81
Fc1ccc(-c2ncn(C3CCNCC3)c2-c2ccnc(Oc3ccccc3)n2)cc1 | -2.25 | -3.54 | -2.32 | -3.32 | -2.14 | -6.2 | -4.11 | 0.8 | -0.83 | -3.78
CCn1c(-c2nonc2N)nc2c(C#CC(C)(C)O)nc(O[C@@H](CN)c3ccccc3)cc21 | -0.03 | 1.37 | 4.92 | 2.41 | 4.69 | -4.5 | 3.24 | 10.2 | 56.3 | -1.43
CCn1c(-c2nonc2N)nc2c(C#CCN)ncc(OCCCN)c21 | 2.11 | -2.32 | -2.14 | 1.95 | 1.6 | 0.56 | -5.81 | 1.13 | 0.74 | -0.24
NS(=O)(=O)c1ccc(-c2ccc3c(NC(=O)C4CC4)n[nH]c3c2)cc1 | 5.48 | 3.11 | 6.7 | 2.07 | 4.41 | 13.7 | 46.3 | 1.09 | -0.2 | 0.84
COc1cccc(-n2ncc3c(N/N=C/c4ccncc4)ncnc32)c1 | 49.4 | 16.5 | 52.6 | 39.7 | 78.8 | 15.4 | 51.1 | 4.97 | 35 | 4.27
Nc1nonc1-c1nc2cnccc2n1C1CCCCC1 | 11.3 | 0.8 | 5.81 | 5 | 18 | -5.33 | 1.64 | 3.99 | 39.2 | -0.8
Cc1cc(-c2ccco2)cc(C)c1/C=C/c1cncc(-c2nn[nH]n2)c1 | -1.27 | 0.48 | 2.4 | 0.53 | 1.53 | -2.45 | -0.96 | -1.47 | -2.94 | 0.27
COc1cc(C=NNc2ncnc3c2cnn3Cc2ccccc2)ccc1O | 2.73 | 0.2 | 5.23 | 2.79 | 16.2 | – | -0.46 | -0.27 | 3.62 | 0.25
COc1cccc(COc2cc(-n3cnc4ccccc43)sc2C(N)=O)c1 | -2.65 | 0.26 | 1.36 | -0.51 | -0.16 | -4.03 | -1 | 0.48 | 1.3 | -0.79
NC(=O)c1sc(-n2cnc3cc(C(F)(F)F)ccc32)cc1OCc1ccccc1Br | -2.44 | 1.17 | 2.92 | 0.88 | 2.08 | -0.56 | -1.42 | 0.89 | 0.1 | -0.27
CCn1c(-c2nonc2N)nc2c(C#CC(C)(C)O)ncc(OC[C@@H]3CCCN3)c21 | -4.39 | 0.04 | 1.01 | -0.13 | -0.81 | -2.82 | -5.08 | 1.88 | 9.59 | 0.26
